Records with an inconclusive call do not appear. Where a call stands in place of a potency, no number is given. Activity calls are given as the source filed them. Unless noted, calls follow the shape of the full dose curve.
Assay: Nuclear factor erythroid 2-related factor 2/antioxidant responsive element (Nrf2/ARE) small molecule agonists: qHTS cell viability counter screen in human keratinocytes (AID 1919968; active = well fitted cell-killing curve with a large enough effect in the repeat runs; also: nearly all actives have a fitted effect of over 55% in size)
Details: KeratinoSens HaCaT ARE cells viability, CellTiter-Fluor, 24 h; series mostly up to 92.4 µM
In short: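 HaCaT ARE reporter line, 1,500 cells/well; 5 h settle, 37 C/5% CO2; cpd in DMSO pinned; 23 h exposure; CellTiter-Fluor, 1 h; fluorescence.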
Potency is read from the fitted curve at half-maximal effect.

| SMILES | Potency |
| --- | --- |
| CNCc1cc(F)ccc1Oc1ccc(Cl)c(Cl)c1 | 27.3 µM (active) |
| CC(C)(C)c1cc(/C=C2\SC(=N)NC2=O)cc(C(C)(C)C)c1O | 30.6 µM (active) |
| CN(C)CCN(Cc1ccccc1)c1ccccn1 | inactive |
| O=c1[nH]c(=O)n([C@H]2C[C@H](O)[C@@H](CO)O2)cc1F | inactive |
| O=S(=O)(Oc1ccc(Cl)cc1)c1ccccc1 | inactive |
| CCc1ncc(C)[nH]1 | inactive |
| O=C1CCCc2c1cc1ccc3cccc4ccc2c1c34 | inactive |
| CC(C)(C)CC(C)(C)c1ccccc1O | 27.4 µM (active) |
| CCCCC/C=C\C/C=C\CCCCCCCC(=O)NC(C)c1ccccc1 (stereo not given) | inactive |
| Oc1ccc2c(c1)-c1ccccc1C2 | inactive |
| CSC(=O)c1cccc2nnsc12 | inactive |
| CCC[C@@H]1C[C@@H](C(=O)N[C@@H]([C@H]2O[C@H](SC)[C@H](O)[C@@H](O)[C@H]2O)[C@@H](C)O)N(C)C1 | inactive |
| CCCCCCCCCCCCCCCCCCNC(=O)OC1CCN(C(=O)OC[C@H](COC(=O)N(Cc2cccc[n+]2CC)C(=O)c2ccccc2OC)OC)CC1 | 10.6 µM (active) |
| CC(=O)/C=C/C=C1/C2CCC(C2)C1(C)C (stereo not given) | inactive |
| Cc1c(-c2ccccc2)oc2c(C(=O)OCCN3CCCCC3)cccc2c1=O | inactive |
| CCN(Cc1cccnc1)C(=O)c1cccc(Cl)c1[C@]1(C)C(=O)N(Cc2ccc(OC)cc2OC)c2ccc(Cl)cc21 | inactive |
| COc1cc(-c2ccc(=O)[nH]n2)ccc1OC(F)F | inactive |
| CCCCCCCCCCCCN1CCCCCC1=O | 61.1 µM (active) |
| COc1ccc(S(=O)(=O)Nc2nnc(CC(C)C)s2)cc1 | inactive |
| NC(=O)N1C(=O)C(C(=O)c2cc(Cl)cs2)c2cc(F)c(Cl)cc21 (stereo not given) | 24.3 µM (active) |

| SMILES | Potency |
| --- | --- |
| O=C(O)c1c2ccccc2cc2ccccc12 | inactive |
| Cc1cc(NC(=O)C(=O)O)cc(C)c1Oc1ccc(O)c2c1CCC2 | inactive |
| CCOC(=O)C1=C(C)NC(C)=C(C(=O)OCC)C1c1ccccc1/C=C/C(=O)OC(C)(C)C | 18.8 µM (active) |
| Cc1oc(-c2ccccc2)nc1CCOc1cccc2c1ccn2CCC(=O)O | inactive |
| O=C(CCCN1CCN(c2ccc(F)cc2)CC1)NC1c2ccccc2CSc2ccccc21 (stereo not given) | inactive |
| COc1ccc(/C=C/c2cc(OC)cc(=O)o2)cc1 | inactive |
| CCCNC(C)C(=O)Nc1c(C)csc1C(=O)OC (stereo not given) | inactive |
| OCCCS | inactive |
| O=C(O)COc1ccc2ccccc2c1 | inactive |
| OCCCCCO | inactive |
| CC(=O)OCC(=O)[C@@]1(O)[C@H](OC(C)=O)C[C@H]2[C@@H]3CCC4=CC(=O)C=C[C@]4(C)[C@@]3(F)[C@@H](O)C[C@@]21C | inactive |
| NS(=O)(=O)c1ccc(C(=O)O)cc1 | inactive |
| O=C(O)C1(C(=O)Nc2ccc(Cl)cc2Cl)CC1 | inactive |
| CC1=CC(C)C(C=O)C(C)C1 (stereo not given) | inactive |
| ClCCOCCOCCCl | inactive |
| CCc1c2c(nc3ccc(OC(=O)N4CCC(N5CCCCC5)CC4)cc13)-c1cc3c(c(=O)n1C2)COC(=O)[C@]3(O)CC | inactive |
| CC(COc1ccccc1)NN (stereo not given) | inactive |
| CCCCNC(=O)NCCCC | inactive |
| CCOc1ccccc1OCC1CNCCO1 (stereo not given) | inactive |
| Cc1coc2ccccc2c1=O | inactive |

Assay: Nuclear factor erythroid 2-related factor 2/antioxidant responsive element (Nrf2/ARE) small molecule agonists: luciferase reporter gene qHTS assay in human keratinocytes (AID 1919969); also: nearly all actives have a fitted effect of over 35% in size
Details: KeratinoSens HaCaT ARE-luciferase, luminescence, 24 h; series mostly up to 92.4 µM

| SMILES | Potency |
| --- | --- |
| CNCc1cc(F)ccc1Oc1ccc(Cl)c(Cl)c1 | inactive |
| CC(C)(C)c1cc(/C=C2\SC(=N)NC2=O)cc(C(C)(C)C)c1O | inactive |
| CN(C)CCN(Cc1ccccc1)c1ccccn1 | inactive |
| O=c1[nH]c(=O)n([C@H]2C[C@H](O)[C@@H](CO)O2)cc1F | inactive |
| O=S(=O)(Oc1ccc(Cl)cc1)c1ccccc1 | inactive |
| CCc1ncc(C)[nH]1 | inactive |
| O=C1CCCc2c1cc1ccc3cccc4ccc2c1c34 | 34.8 µM (active) |
| CC(C)(C)CC(C)(C)c1ccccc1O | inactive |
| CCCCC/C=C\C/C=C\CCCCCCCC(=O)NC(C)c1ccccc1 (stereo not given) | inactive |
| Oc1ccc2c(c1)-c1ccccc1C2 | inactive |
| CSC(=O)c1cccc2nnsc12 | inactive |
| CCC[C@@H]1C[C@@H](C(=O)N[C@@H]([C@H]2O[C@H](SC)[C@H](O)[C@@H](O)[C@H]2O)[C@@H](C)O)N(C)C1 | inactive |
| CCCCCCCCCCCCCCCCCCNC(=O)OC1CCN(C(=O)OC[C@H](COC(=O)N(Cc2cccc[n+]2CC)C(=O)c2ccccc2OC)OC)CC1 | inactive |
| CC(=O)/C=C/C=C1/C2CCC(C2)C1(C)C (stereo not given) | inactive |
| Cc1c(-c2ccccc2)oc2c(C(=O)OCCN3CCCCC3)cccc2c1=O | inactive |
| CCN(Cc1cccnc1)C(=O)c1cccc(Cl)c1[C@]1(C)C(=O)N(Cc2ccc(OC)cc2OC)c2ccc(Cl)cc21 | inactive |
| COc1cc(-c2ccc(=O)[nH]n2)ccc1OC(F)F | inactive |
| CCCCCCCCCCCCN1CCCCCC1=O | inactive |
| COc1ccc(S(=O)(=O)Nc2nnc(CC(C)C)s2)cc1 | inactive |
| NC(=O)N1C(=O)C(C(=O)c2cc(Cl)cs2)c2cc(F)c(Cl)cc21 (stereo not given) | inactive |

| SMILES | Potency |
| --- | --- |
| O=C(O)c1c2ccccc2cc2ccccc12 | 48.4 µM (active) |
| Cc1cc(NC(=O)C(=O)O)cc(C)c1Oc1ccc(O)c2c1CCC2 | inactive |
| CCOC(=O)C1=C(C)NC(C)=C(C(=O)OCC)C1c1ccccc1/C=C/C(=O)OC(C)(C)C | inactive |
| Cc1oc(-c2ccccc2)nc1CCOc1cccc2c1ccn2CCC(=O)O | inactive |
| O=C(CCCN1CCN(c2ccc(F)cc2)CC1)NC1c2ccccc2CSc2ccccc21 (stereo not given) | inactive |
| COc1ccc(/C=C/c2cc(OC)cc(=O)o2)cc1 | inactive |
| CCCNC(C)C(=O)Nc1c(C)csc1C(=O)OC (stereo not given) | inactive |
| OCCCS | inactive |
| O=C(O)COc1ccc2ccccc2c1 | inactive |
| OCCCCCO | inactive |
| CC(=O)OCC(=O)[C@@]1(O)[C@H](OC(C)=O)C[C@H]2[C@@H]3CCC4=CC(=O)C=C[C@]4(C)[C@@]3(F)[C@@H](O)C[C@@]21C | inactive |
| NS(=O)(=O)c1ccc(C(=O)O)cc1 | inactive |
| O=C(O)C1(C(=O)Nc2ccc(Cl)cc2Cl)CC1 | inactive |
| CC1=CC(C)C(C=O)C(C)C1 (stereo not given) | inactive |
| ClCCOCCOCCCl | inactive |
| CCc1c2c(nc3ccc(OC(=O)N4CCC(N5CCCCC5)CC4)cc13)-c1cc3c(c(=O)n1C2)COC(=O)[C@]3(O)CC | inactive |
| CC(COc1ccccc1)NN (stereo not given) | inactive |
| CCCCNC(=O)NCCCC | inactive |
| CCOc1ccccc1OCC1CNCCO1 (stereo not given) | inactive |
| Cc1coc2ccccc2c1=O | inactive |
